# In ChEMBL document CHEMBL3433997, “St. Jude Leishmania screening dataset” (2016):
# Target: Solute carrier family 2, facilitated glucose transporter member 1 (Homo sapiens) (UniProt P11166)
# Assay: ST_JUDE_LEISH: Cytotoxicity at 2uM final concentration against transgenic Leishmania Mexicana promastigotes LmGLUT1 that are glucose transport deficient and complemented with the human glucose transporter GLUT1. Activity is measured by DNA content using SYBR green in vitro
# Format: functional
# Solute carrier family 2, facilitated glucose transporter member 1 (Homo sapiens), sequence (P11166 whole entry): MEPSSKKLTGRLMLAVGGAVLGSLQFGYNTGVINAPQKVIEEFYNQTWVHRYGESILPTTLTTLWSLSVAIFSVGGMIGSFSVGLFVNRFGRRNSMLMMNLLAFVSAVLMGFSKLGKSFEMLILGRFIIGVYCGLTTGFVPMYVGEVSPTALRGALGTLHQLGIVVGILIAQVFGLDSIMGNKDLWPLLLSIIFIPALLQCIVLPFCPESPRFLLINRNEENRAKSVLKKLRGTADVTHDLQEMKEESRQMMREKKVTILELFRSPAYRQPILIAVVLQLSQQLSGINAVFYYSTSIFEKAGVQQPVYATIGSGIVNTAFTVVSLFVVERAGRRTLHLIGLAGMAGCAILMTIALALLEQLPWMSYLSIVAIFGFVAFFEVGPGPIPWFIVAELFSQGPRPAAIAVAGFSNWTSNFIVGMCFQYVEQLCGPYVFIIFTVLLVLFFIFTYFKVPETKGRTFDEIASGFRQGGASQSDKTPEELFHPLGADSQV
row,SMILES,inhibition
1,CC(Sc1nc(-c2ccccc2)c(-c2ccccc2)o1)C(=O)NC1CC1 (stereo not given),-2%
2,O=C(Cc1ccc(-n2cnnn2)cc1)N(Cc1cncn1Cc1cccc(C(F)(F)F)c1)CC1CC1,-1.26%
3,CN1CCCc2ccc(NC(=O)Nc3ccc(Cl)c(Cl)c3)cc2C1,-0.95%
4,COc1ccc(CNC2Cc3ccccc3C2)cc1-c1ccc(S(=O)(=O)NCc2cccnc2)s1,1.92%
5,CN(C)CCOc1cc(NC(=O)Nc2ccc(Cl)cc2C(F)(F)F)ccc1I,3.57%
6,Oc1ccccc1CCNC1CCc2ccccc2C1 (stereo not given),4.4%
7,CCCCOc1cc2c(cc1OCC)C(C=Cc1ccc(Cl)cc1Cl)=NCC2,15.5%
8,ON=C1CCc2cc(-c3[nH]c(-c4cccc(OCCNCc5ccc(F)cc5)c4)nc3-c3ccncc3)ccc21,16.7%
9,O=C1Nc2cccc3c2C1(CCCCCN1CCC(c2c[nH]c4ccncc24)CC1)CCC3 (stereo not given),1%
10,O=S(=O)(NCCN1CCCC1)c1ccc(-c2cccc(CNC3Cc4ccccc4C3)c2)cc1F,7.61%
11,O=C(c1ccccc1)N1CCC[C@](CCCN2CCN(c3ccccc3O)CC2)(c2ccc(Cl)c(Cl)c2)C1,5.1%
12,CCCCCN1CCCN(Cc2cccc(NC(=O)c3ccc4ccccc4c3)c2)CC1,4.56%
13,Cc1n[nH]c2cc(F)c(-c3cc(OC[C@@H](N)Cc4ccccc4)cnc3-c3ccoc3)cc12,10.8%
14,COc1cc(CC2c3cc(O)c(Cl)cc3CCN2C)c(OC)cc1C (stereo not given),3.63%
15,COc1ccccc1CCNc1nc(C)cc(N[C@@H](Cc2ccccc2)C(=O)NCc2cccs2)n1,2.42%
16,CN(c1ccc2c(c1)nc(NCc1ccccc1)n2C)c1ccnc(Nc2ccc(CS(C)(=O)=O)cc2)n1,4.69%
17,CCN(CC)CCCn1c(N)c(-c2nc3ccccc3[nH]2)c2nc(C#N)c(C#N)nc21,7.13%
18,Cn1cc(C2CCN(CCCCNC(=O)c3ccc(-c4ccc(C(F)(F)F)cc4)c(CO)c3)CC2)c2ccccc21,4.11%
19,Cc1[nH]c(C)c([N+](=O)[O-])c(=O)c1-c1ccc(Oc2ccccc2)cc1,-1.81%
20,O=C(Nc1cccc(CN2CCCN(Cc3ccc(O)cc3)CC2)c1)c1cc2ccccc2o1,-0.45%

row,SMILES,inhibition
1,CS(=O)(=O)Cc1ccc(Nc2nccc(N3CCCc4cc(NC(=O)Nc5cccc(C(F)(F)F)c5)ccc43)n2)cc1,9.54%
2,Cc1ccc2c(Cc3cnc(N)nc3N)cc(C)c(N)c2n1,2.06%
3,Cc1cc(N[C@@H](Cc2ccccc2)C(=O)NCCOc2ccccc2)nc(Nc2ccccc2)n1,6.08%
4,O=C(Nc1ccc(N2CCCN(Cc3cccc(F)c3)CC2)cc1)c1ccccc1,0.26%
5,COCCN1CCN(Cc2ccc(-c3ccc(-c4nc5cc(F)ccc5[nH]4)cc3)cc2)CC1,6.74%
6,COc1ccc2nc(N=C3NC4(c5ccccc5)NC(=Nc5nc6ccc(OC)cc6[nH]5)NC4(c4ccccc4)N3)[nH]c2c1 (stereo not given),-1.9%
7,O=[N+]([O-])c1ccc(Nc2nc(NCc3ccccc3)nc(N/N=C/c3ccccc3[N+](=O)[O-])n2)cc1,2.21%
8,CCc1c(CCNCCCCCCNCCc2ccc([N+](=O)[O-])cc2)ccc(OC)c1OC,12.1%
9,O=C(O)C[C@H](NC(=O)c1cc(-c2ccc3c(c2)OCO3)no1)C(=O)O.O=C(O)C[C@H](NC(=O)c1conc1-c1ccc2c(c1)OCO2)C(=O)O,-1.58%
10,COc1ccc2nccc([C@@H](O)CN3CCC(NCc4cc5c(F)ccc(F)c5[nH]4)CC3)c2c1,21.9%
11,CCc1ccc(C2=Nn3c(nnc3-c3cccs3)SC2)cc1,2.35%
12,COC1(C)Oc2ccc3cccc([N+](=O)[O-])c3c2C1=O (stereo not given),0.18%
13,COc1ccccc1N1CCN(Cc2c(NC(C)=O)sc(C)c2C)CC1,0.73%
14,Fc1cccc(Nc2nc(NCc3ccc4ccsc4c3)nc(Nc3cccc(F)c3)n2)c1,19.2%
15,Cc1cc(-c2ccc3c(c2)CCN(CCC2CCC(NC(=O)/C=C/c4cccc(Cl)c4)CC2)CC3)on1 (stereo not given),4.19%
16,COc1ccc2nc3cc(Cl)ccc3c(NCCCCCCNc3c4ccc(Cl)cc4nc4ccc(OC)cc34)c2c1,10.3%
17,Oc1cc(Nc2ccnc3cc(I)ccc23)c(F)cc1Cl,6.52%
18,Cc1cc(C)n(Cc2ccc(C(=O)NCC3CCCCC3)cc2)n1,4.03%
19,COc1ccc2nccc([C@@H](O)CN3CCC(NC(=O)C(c4cc5ccccc5o4)N4CCN(c5ccc(F)cc5)CC4)CC3)c2c1 (stereo not given in full),2.59%
20,CCNc1cc(C(=O)N[C@@H](Cc2ccccc2)[C@H](O)CNC23CCC(CC2)CC3)cc(N2CCCCS2(=O)=O)c1,0.73%

# Target: Hexose transporter 1 (Plasmodium falciparum) (UniProt O97467)
# Assay: ST_JUDE_LEISH: Cytotoxicity at 2uM final concentration against transgenic Leishmania Mexicana promastigotes LmPfHT that are glucose transport deficient and complemented with the Plasmodium falciparum hexose transporter. Activity is measured by DNA content using SYBR green in vitro
# Format: functional
row,SMILES,inhibition
1,CC(Sc1nc(-c2ccccc2)c(-c2ccccc2)o1)C(=O)NC1CC1 (stereo not given),1.75%
2,O=C(Cc1ccc(-n2cnnn2)cc1)N(Cc1cncn1Cc1cccc(C(F)(F)F)c1)CC1CC1,-1.38%
3,CN1CCCc2ccc(NC(=O)Nc3ccc(Cl)c(Cl)c3)cc2C1,-0.84%
4,COc1ccc(CNC2Cc3ccccc3C2)cc1-c1ccc(S(=O)(=O)NCc2cccnc2)s1,2.48%
5,CN(C)CCOc1cc(NC(=O)Nc2ccc(Cl)cc2C(F)(F)F)ccc1I,1.15%
6,Oc1ccccc1CCNC1CCc2ccccc2C1 (stereo not given),5.27%
7,CCCCOc1cc2c(cc1OCC)C(C=Cc1ccc(Cl)cc1Cl)=NCC2,27.9%
8,ON=C1CCc2cc(-c3[nH]c(-c4cccc(OCCNCc5ccc(F)cc5)c4)nc3-c3ccncc3)ccc21,9.15%
9,O=C1Nc2cccc3c2C1(CCCCCN1CCC(c2c[nH]c4ccncc24)CC1)CCC3 (stereo not given),2.45%
10,O=S(=O)(NCCN1CCCC1)c1ccc(-c2cccc(CNC3Cc4ccccc4C3)c2)cc1F,2.53%
11,O=C(c1ccccc1)N1CCC[C@](CCCN2CCN(c3ccccc3O)CC2)(c2ccc(Cl)c(Cl)c2)C1,4.13%
12,CCCCCN1CCCN(Cc2cccc(NC(=O)c3ccc4ccccc4c3)c2)CC1,4.49%
13,Cc1n[nH]c2cc(F)c(-c3cc(OC[C@@H](N)Cc4ccccc4)cnc3-c3ccoc3)cc12,16.1%
14,COc1cc(CC2c3cc(O)c(Cl)cc3CCN2C)c(OC)cc1C (stereo not given),4.4%
15,COc1ccccc1CCNc1nc(C)cc(N[C@@H](Cc2ccccc2)C(=O)NCc2cccs2)n1,2.49%
16,CN(c1ccc2c(c1)nc(NCc1ccccc1)n2C)c1ccnc(Nc2ccc(CS(C)(=O)=O)cc2)n1,1.86%
17,CCN(CC)CCCn1c(N)c(-c2nc3ccccc3[nH]2)c2nc(C#N)c(C#N)nc21,6.56%
18,Cn1cc(C2CCN(CCCCNC(=O)c3ccc(-c4ccc(C(F)(F)F)cc4)c(CO)c3)CC2)c2ccccc21,3.1%
19,Cc1[nH]c(C)c([N+](=O)[O-])c(=O)c1-c1ccc(Oc2ccccc2)cc1,0.5%
20,O=C(Nc1cccc(CN2CCCN(Cc3ccc(O)cc3)CC2)c1)c1cc2ccccc2o1,2.02%

row,SMILES,inhibition
1,CS(=O)(=O)Cc1ccc(Nc2nccc(N3CCCc4cc(NC(=O)Nc5cccc(C(F)(F)F)c5)ccc43)n2)cc1,15.9%
2,Cc1ccc2c(Cc3cnc(N)nc3N)cc(C)c(N)c2n1,3.47%
3,Cc1cc(N[C@@H](Cc2ccccc2)C(=O)NCCOc2ccccc2)nc(Nc2ccccc2)n1,6.54%
4,O=C(Nc1ccc(N2CCCN(Cc3cccc(F)c3)CC2)cc1)c1ccccc1,-0.73%
5,COCCN1CCN(Cc2ccc(-c3ccc(-c4nc5cc(F)ccc5[nH]4)cc3)cc2)CC1,3%
6,COc1ccc2nc(N=C3NC4(c5ccccc5)NC(=Nc5nc6ccc(OC)cc6[nH]5)NC4(c4ccccc4)N3)[nH]c2c1 (stereo not given),-0.84%
7,O=[N+]([O-])c1ccc(Nc2nc(NCc3ccccc3)nc(N/N=C/c3ccccc3[N+](=O)[O-])n2)cc1,-0.41%
8,CCc1c(CCNCCCCCCNCCc2ccc([N+](=O)[O-])cc2)ccc(OC)c1OC,10.1%
9,O=C(O)C[C@H](NC(=O)c1cc(-c2ccc3c(c2)OCO3)no1)C(=O)O.O=C(O)C[C@H](NC(=O)c1conc1-c1ccc2c(c1)OCO2)C(=O)O,-1.07%
10,COc1ccc2nccc([C@@H](O)CN3CCC(NCc4cc5c(F)ccc(F)c5[nH]4)CC3)c2c1,29.8%
11,CCc1ccc(C2=Nn3c(nnc3-c3cccs3)SC2)cc1,1.1%
12,COC1(C)Oc2ccc3cccc([N+](=O)[O-])c3c2C1=O (stereo not given),-0.47%
13,COc1ccccc1N1CCN(Cc2c(NC(C)=O)sc(C)c2C)CC1,0.56%
14,Fc1cccc(Nc2nc(NCc3ccc4ccsc4c3)nc(Nc3cccc(F)c3)n2)c1,18%
15,Cc1cc(-c2ccc3c(c2)CCN(CCC2CCC(NC(=O)/C=C/c4cccc(Cl)c4)CC2)CC3)on1 (stereo not given),3.51%
16,COc1ccc2nc3cc(Cl)ccc3c(NCCCCCCNc3c4ccc(Cl)cc4nc4ccc(OC)cc34)c2c1,11.2%
17,Oc1cc(Nc2ccnc3cc(I)ccc23)c(F)cc1Cl,2.02%
18,Cc1cc(C)n(Cc2ccc(C(=O)NCC3CCCCC3)cc2)n1,2.07%
19,COc1ccc2nccc([C@@H](O)CN3CCC(NC(=O)C(c4cc5ccccc5o4)N4CCN(c5ccc(F)cc5)CC4)CC3)c2c1 (stereo not given in full),1.79%
20,CCNc1cc(C(=O)N[C@@H](Cc2ccccc2)[C@H](O)CNC23CCC(CC2)CC3)cc(N2CCCCS2(=O)=O)c1,0.04%
